Screening results as filed in PubChem.
Hits are enriched below; roughly 7.1% of the tested compounds scored in any of these assays.
MCF10A rerep: A quantitative high throughput screen for small molecules that induce DNA re-replication in MCF 10a normal breast cells | MCF 10A DNA re-replication, Hoechst nuclear intensity, 48 h | AID 624296, 2012 | Potency, µM (top dose mostly 46.1 µM), without a hit: at the highest dose activity, positive = re-replication, actives largely listed as activators | 350,000 compounds, 2.9% hits; note: % of control where 0% means no effect; nearly all actives have a fitted effect of over 50% in size
SW480 rerep: A quantitative high throughput screen for small molecules that induce DNA re-replication in SW480 colon adenocarcinoma cells. SW480 DNA re-replication, Hoechst DNA content imaging, 48 h. Potency, µM (doses to about 46.1 µM), inactives show at the top dose re-replication activation, actives largely listed as activators. 340,000 compounds, 1.8% hits. AID 624297, 2012; note: % of control where 0% means no effect; nearly all actives have a fitted effect of over 55% in size
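DNA re-replication was detected as more nuclei of elevated Hoechst intensity after 48 hr exposure to compound (23 nL pinned per well of 250 cells).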
p53 reactivation: qHTS assay for re-activators of p53 using a Luc reporter. H1299 p53-A138V BP100-luciferase reporter, luminescence, 24 h. Potency, µM (series often up to 92.2 µM), for the others: top-dose activity change, positive = activation, most hits filed as activators. 320,000 compounds, 0.063% hits. AID 504706, 2011; note: % of control where 0% means no effect; nearly all actives have a fitted effect of over 45% in size
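H1299 (p53-null), stable ts p53-A138V + BP100-Luc; 1000 cells/well, Opti-MEM/10% FBS; cpd 4 pt, 1:5; 24 h, 37 deg C, 5% CO2; detection reagent 10 min RT; luminescence.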
ELG1 repair inh: qHTS screen for small molecules that inhibit ELG1-dependent DNA repair in human embryonic kidney (HEK293T) cells expressing luciferase-tagged ELG1. AID 504467, 2011. HEK293T ELG1-luciferase reporter, luminescence, 16 h; DNA damage induced by 5-fluorouridine. Potency, µM (highest dose often 46.1 µM), for inactives: top-dose activity change, negative = inhibition, hits mostly inhibitors. 330,000 compounds, 2.3% hits; note: % is set by controls: 0 for no effect and ±100 for the full control effect; nearly all actives have a fitted effect of over 55% in size
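DMSO vehicle served as the neutral condition. Each well held 2,000 cells given 5-fluorouridine plus compound; after 16 hr at 37 °C/5% CO2, ONE-Glo was added and luciferase measured 30 min later.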
A-T KAP1 phos: qHTS Assay for Identifying a Potential Treatment of Ataxia-Telangiectasia; F2112 A-T fibroblasts, KAP-1 phosphorylation AlphaLISA; neocarzinostatin DNA damage 30 min before lysis; Potency, µM (highest dose often 57.5 µM), inactives show at the highest dose activation, most hits filed as activators; AID 485349, 2010; 320,000 compounds, 0.19% hits; note: % of control where 0% means no effect; nearly all actives have a fitted effect of over 45% in size
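ATM-like activity read as KAP-1 phosphorylation via AlphaLISA donor/acceptor antibody pairs after lysis and 6 hr at 25C. Cells were ATM-null patient fibroblasts (F2112, hTERT), dosed 60 min, then exposed to the DSB inducer NCS for 30 min.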
ELG1 genotoxic: qHTS screen for small molecules that induce genotoxicity in human embryonic kidney (HEK293T) cells expressing luciferase-tagged ELG1; Potency, µM (top dose mostly 46 µM), inactives show at the highest dose activity change, positive = activation, most hits filed as activators; HEK293T ELG1-luciferase reporter, luminescence, 16 h; AID 504466, 2011; 330,000 compounds, 1.3% hits; note: % of control where 0% means no effect; nearly all actives have a fitted effect of over 60% in size
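16 hr compound incubation (37 °C, 5% CO2) of HEK293T cells carrying luciferase-tagged ELG1; luciferase then measured by ONE-Glo luminescence after 30 min at RT.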
Active calls of the source: *; u = inconclusive; x = no result shown; [ ] = dose if it differs, or a comment. Calls come from the whole dose curve; as a rule, active = well fitted curve in the direction sought with a large enough effect; inconclusive = small, poorly fitted or top-dose-only effect, or another doubt; inactive = no such curve, though single readings can be large; an effect the other way counts as inactive or inconclusive. Potency is the fitted concentration of half-maximal effect.

SMILES	MCF10A rerep	SW480 rerep	p53 reactivation	ELG1 repair inh	A-T KAP1 phos	ELG1 genotoxic
Cc1ccc(C(=O)NC(C#N)=C(Cl)Cl)cc1	9.2µM*	u	-11.9%	u	-16.0%	-10.2%
CN(C)C(=O)OCc1c(-c2ccccc2)ncc2ccccc12	1.6%	-23.8%	-6.8%	-16.8%	6.6%	-2.5%
O=C(Nc1ccc(Cl)c(S(=O)(=O)N2CCOCC2)c1)c1ccc(OCC2CCCO2)cc1 (stereo not given)	18.4µM*	-18.5%	-12.1%	2.91µM*	9.7%	-19.6%
COc1ccc(S(=O)(=O)NNC(=S)NCCc2ccccc2)c(OC)c1	-2.1%	-6.5%	5.9%	-3.6%	14.2%	9.8%
COC(=O)c1ccc(COC(=O)CCNS(=O)(=O)c2ccc(C)c(C)c2)cc1	7.6%	-17.3%	7.1%	-1.6%	10.8%	1.0%
CCOc1ccc(-c2cc(C(=O)N/N=C/c3cccnc3)c3ccccc3n2)cc1	2.91µM*	7.31µM*	-11.9%	u	7.2%	15.7%
CCCCCOc1ccc(Cl)cc1CN1CCOCC1	21.7%	-4.8%	u	u	19.3%	20.6µM*
COc1ccccc1CNC(=O)c1cc(C(C)=O)c[nH]1	4.2%	-26.2%	-1.2%	u	13.3%	1.3%
O=C(Nc1ccncc1)C1CCN(S(=O)(=O)c2cccs2)CC1	2.6%	-10.1%	0.8%	-11.1%	-0.4%	-4.3%
COCCNc1oc(/C=C/c2ccccc2OC)nc1S(=O)(=O)c1ccccc1	20.6µM*	u	-3.9%	10.3µM*	27.4%	0.5%[9.26 µM]
COc1ccccc1N(C)S(=O)(=O)c1ccc(Cl)c(C(=O)NCc2ccco2)c1	6.3%	0.8%	1.3%	20.6µM*	-6.0%	-1.7%
CCN(CC)CCCNC(=O)C1CCC(CNS(=O)(=O)c2c(C)cc(C)cc2C)CC1 (stereo not given)	20.6µM*	-6.6%	u	-3.6%	-18.2%	-4.3%
Cc1ccc(-n2nc3c(c2NC(=O)c2ccccc2)CS(=O)(=O)C3)cc1C	-2.3%	-16.9%	1.3%	5.9%	13.4%	1.7%
CCCCN(C(=O)C1CCCC1)C1CCS(=O)(=O)C1 (stereo not given)	4.3%	-3.6%	-2.2%	12.7%	3.6%	-0.2%
CCN(CC)c1ccc(NC(=O)c2cc(Cl)ccc2OC)cc1	u	-1.7%	2.1%	3.4%	x	9.1%
CCc1cc(-c2nc(N)ncc2-c2ccc(Br)cc2)c(O)cc1OC	18.4µM*	6.6%	-11.2%	u	u	1.3%
COC(=O)c1ccc(Nc2nc(C)nc3c2nnn3Cc2ccccc2)cc1	-6.1%	0.7%	x	1.7%	7.2%	1.2%
Cc1cc(NC(=O)CC2CCCC2)n(-c2nc3ccccc3[nH]2)n1	u	-1.5%	2.9%	23.1µM*	12.9%	-11.5%
CC(Sc1nnc(-c2ccccc2)c(-c2ccccc2)n1)C(=O)NCC1CCCO1 (stereo not given)	u	5.3%	-4.7%	u	2.6%	-6.3%
CCCCN(C)CCCNC(=O)C1CCC(CNS(=O)(=O)c2c(C)cc(C)cc2C)CC1 (stereo not given)	0.7%	-11.5%	-3.4%	11.1%	-1.1%	-4.7%
O=C(N/N=C/c1cccs1)c1cc(C2CC2)nc2ccccc12	8.2µM*	18.4µM*	5.3%	-7.2%	1.3%	0.6%
